# According to PubChem BioAssay AID623957 (NMMLSC, 2012):
# Activity calls are given as the source filed them.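 The calls were made as follows: active = compounds whose fitted half-maximal concentration for lowering the signal is under 100 µM; inactive = the rest.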
# Assay: compound effect on K562 vector-control line – cell-based, flow cytometry, cherry pick set 1, counter-screen for ABCB6 inhibitor project, dose response (AID 623957)
# Settings: K562 vector-only cells, flow cytometry fluorescence, 1 h; series mostly up to 100 µM; percent response (signal): at the top concentration
row,SMILES,percent response (signal)
1,CCOC(=O)C(C)NC(=O)CCc1nnc2ccc(N3CCCCC3)nn12 (centres undefined),107% (inactive)
2,O=C(CN1CCCCC1)Nc1cccc(Br)c1,105% (inactive)
3,Cc1cccc(NC(=O)c2nc(S(=O)(=O)Cc3ccccc3)ncc2Cl)c1,102% (inactive)
4,O=C(Nc1ccc(F)cc1)c1nc(S(=O)(=O)Cc2ccccc2)ncc1Cl,97.5% (inactive)
5,CCN1CCN(C(=O)CCc2nnc3ccc(N4CCC5(CC4)OCCO5)nn23)CC1,95.7% (inactive)
6,O=C(CCc1nnc2ccc(N3CCC4(CC3)OCCO4)nn12)N1CCCCC1,111% (inactive)
7,COCCNC(=O)CCc1nnc2ccc(N3CCC(C)CC3)nn12,98.6% (inactive)
8,CC1CC(C)CN(C(=O)CCc2nnc3ccc(N4CCCCC4)nn23)C1 (centres undefined),93.5% (inactive)
9,CC1CCN(c2ccc3nnc(CCC(=O)N4CCCCC4)n3n2)CC1,108% (inactive)
10,COCCCNC(=O)CCc1nnc2ccc(N3CCC(C)CC3)nn12,97.5% (inactive)
11,CC(C)CCNC(=O)CCc1nnc2ccc(N3CCC(C)CC3)nn12,98.4% (inactive)
12,CCN(CC)CCNC(=O)CCc1nnc2ccc(N3CCC(C)CC3)nn12,102% (inactive)
13,CC1CCN(c2ccc3nnc(CCC(=O)NCCCOC(C)C)n3n2)CC1,98.1% (inactive)
14,CC1CCN(c2ccc3nnc(CCC(=O)NC(C)C)n3n2)CC1,107% (inactive)
